From PubChem BioAssay (Tox21)
Several values for one entry are separate records, joined by “and”; a condition that tells them apart may be missing. Identical values can stand only once. Results filed as inconclusive are left out. A call without a number means that no potency is given here. A structure can be active in one record and inactive in another. Activity calls are given as the source filed them. Unless noted, calls come from the whole dose curve.

Columns and labels:
[1] = Nuclear factor erythroid 2-related factor 2/antioxidant responsive element (Nrf2/ARE) small molecule agonists: qHTS cell viability counter screen in human keratinocytes (AID 1919968; active = well fitted curve in the direction sought with a large enough effect in the repeat runs; an effect the other way counts as inactive or inconclusive; note: nearly all actives have a fitted effect of over 55% in size; note: potency is the fitted concentration of half-maximal effect)
In short: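 KeratinoSens cells (HaCaT keratinocytes stably carrying an ARE-luciferase reporter) were seeded at 1,500 cells/well and rested 5 h at 37 C/5% CO2. They were then exposed to compounds in DMSO for 23 h. Viability was read by CellTiter-Fluor fluorescence after 1 h.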

[2] = Nuclear factor erythroid 2-related factor 2/antioxidant responsive element (Nrf2/ARE) small molecule agonists: luciferase reporter gene qHTS assay in human keratinocytes (AID 1919969); note: nearly all actives have a fitted effect of over 35% in size; note: potency is the fitted concentration of half-maximal effect
[3] = target: Gonadotropin-releasing hormone receptor (Homo sapiens) (UniProt P30968); assay: Human gonadotropin-releasing hormone receptor (GnRHR) small molecule agonists, calcium flux assay in GnRHR-HEK293 cells (AID 1920063); note: nearly all actives have a fitted effect of over 35% in size
Sequence of Gonadotropin-releasing hormone receptor (Homo sapiens) (P30968 whole entry, looked up): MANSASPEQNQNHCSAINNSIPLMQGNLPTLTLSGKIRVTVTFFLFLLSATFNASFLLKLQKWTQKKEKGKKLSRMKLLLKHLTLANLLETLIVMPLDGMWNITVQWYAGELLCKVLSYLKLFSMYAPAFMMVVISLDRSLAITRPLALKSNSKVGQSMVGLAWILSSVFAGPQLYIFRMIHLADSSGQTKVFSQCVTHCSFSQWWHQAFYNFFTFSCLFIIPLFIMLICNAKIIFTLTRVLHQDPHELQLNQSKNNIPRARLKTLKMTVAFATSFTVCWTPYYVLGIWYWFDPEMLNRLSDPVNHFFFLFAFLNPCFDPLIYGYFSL
In short: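 HEK293 cells stably expressing human GnRHR were plated 18 h at 37 °C, loaded with calcium dye 1 h at 37 °C, then given compound in agonist mode; fluorescence (Ex/Em 480/540) read kinetically for 3 min at 1 s intervals.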

[4] = target: KiSS-1 receptor (Homo sapiens) (UniProt Q969F8); assay: Human kisspeptin (KISS1R) small molecule agonists, calcium flux assay in KISS1R-HEK293 cells (AID 1920064; active = well fitted curve in the direction sought with a large enough effect in the repeat runs; an effect the other way counts as inactive or inconclusive)
Sequence of KiSS-1 receptor (Homo sapiens) (Q969F8 whole entry, looked up): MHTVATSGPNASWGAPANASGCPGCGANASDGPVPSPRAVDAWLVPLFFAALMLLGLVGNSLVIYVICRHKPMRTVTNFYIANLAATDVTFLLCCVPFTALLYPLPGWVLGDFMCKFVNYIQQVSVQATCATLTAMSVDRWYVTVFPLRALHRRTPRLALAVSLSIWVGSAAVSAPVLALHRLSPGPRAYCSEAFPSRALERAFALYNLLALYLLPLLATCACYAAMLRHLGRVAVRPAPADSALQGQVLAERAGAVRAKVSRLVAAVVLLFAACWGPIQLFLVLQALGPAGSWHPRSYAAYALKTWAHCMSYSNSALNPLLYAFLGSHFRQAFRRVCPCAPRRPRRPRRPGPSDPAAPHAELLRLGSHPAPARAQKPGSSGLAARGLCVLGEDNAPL
In short: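 HEK293 cells stably expressing human KISS1R were plated 18 h at 37 °C, loaded with calcium dye for 1 h at 37 °C, then given compound by pin tool. Fluorescence (Ex/Em 480/540) was read kinetically for 3 min.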

[5] = G protein-coupled receptor (GPCR) small molecule agonists, calcium flux assay: HEK293 wild type cell line counter screen (AID 1920065)
In short: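 Cells were plated and cultured 18 h at 37 C/5% CO2, then loaded with calcium dye for 1 h at 37 C. Compounds in DMSO were pin-transferred in agonist mode, and fluorescence (Ex/Em 480/540) was read kinetically for 3 min at 1 s intervals.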

[6] = p53 small molecule agonists, cell-based qHTS assay with human liver microsomes (AID 1963577);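 note: p53 response element beta-lactamase reporter cells with liver microsomes plus NADPH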
In short: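 Reporter activation was measured by LiveBLAzer fluorescence intensity in p53RE-bla cells, which had been exposed to compounds for 16 h at 37 C alongside 0.5 mg/mL human liver microsomes and 0.5 mg/mL NADPH (final concentrations).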

[7] = p53 small molecule agonists, cell-based qHTS assay with rat liver microsomes (AID 1963578)
In short: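 Compound in DMSO added to p53RE-bla cells 5 h post-plating; rat microsomes/NADPH 0.5 mg/mL final; 16 h, 37 C; LiveBLAzer 2 h RT.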

[8] = p53 small molecule agonists, cell-based qHTS assay with human liver microsomes: qHTS cell viability counter screen (AID 1963579); note: nearly all actives have a fitted effect of over 45% in size
In short: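 HLM-supplemented (0.5 mg/mL final) and NADPH-supplemented (0.5 mg/mL final) p53RE-bla cultures, 4,000 cells per well, were dosed with compounds in DMSO for 16 h at 37 C; luminescent ATP detection (CellTiter-Glo, 30 min, room temperature) quantified surviving cells.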

[9] = p53 small molecule agonists, cell-based qHTS assay with rat liver microsomes: qHTS cell viability counter screen (AID 1963580); note: nearly all actives have a fitted effect of over 45% in size
In short: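 p53RE-bla HCT-116 cells were exposed 16 h at 37 C to compounds with rat liver microsomes (0.5 mg/mL) and NADPH (0.5 mg/mL). Viability was measured in the same wells as ATP content by CellTiter-Glo luminescence.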

[10] = p53 small molecule agonists, cell-based qHTS assay: qHTS cell viability counter screen (AID 1963581); note: nearly all actives have a fitted effect of over 45% in size
In short: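 p53RE-bla HCT-116 cells were exposed to compounds for 16 h at 37 C; after the beta-lactamase FRET read in the same wells, CellTiter-Glo was added and luminescence (intracellular ATP) read after 30 min at room temperature.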

[11] = p53 small molecule agonists, cell-based qHTS assay (AID 1963582; active = well fitted activation curve with a large enough effect in the signal ratio in the repeat runs, not every such curve was filed as active; the % refers to the signal ratio)
In short: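 p53RE-bla beta-lactamase reporter cells rested 5 h at 37 C/5% CO2, then received compounds in DMSO by pin transfer and were incubated 16 h at 37 C. LiveBLAzer B/G FRET substrate was loaded for 2 h at room temperature before fluorescence reading.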

[12] = target: Muscarinic acetylcholine receptor M1 (Homo sapiens) (UniProt P11229); assay: Cholinergic receptor muscarinic 1 (CHRM1) small molecule antagonists, cell-based qHTS assay (AID 1963588); note: nearly all actives have a fitted effect of over 40% in size
Sequence of Muscarinic acetylcholine receptor M1 (Homo sapiens) (P11229 whole entry, looked up): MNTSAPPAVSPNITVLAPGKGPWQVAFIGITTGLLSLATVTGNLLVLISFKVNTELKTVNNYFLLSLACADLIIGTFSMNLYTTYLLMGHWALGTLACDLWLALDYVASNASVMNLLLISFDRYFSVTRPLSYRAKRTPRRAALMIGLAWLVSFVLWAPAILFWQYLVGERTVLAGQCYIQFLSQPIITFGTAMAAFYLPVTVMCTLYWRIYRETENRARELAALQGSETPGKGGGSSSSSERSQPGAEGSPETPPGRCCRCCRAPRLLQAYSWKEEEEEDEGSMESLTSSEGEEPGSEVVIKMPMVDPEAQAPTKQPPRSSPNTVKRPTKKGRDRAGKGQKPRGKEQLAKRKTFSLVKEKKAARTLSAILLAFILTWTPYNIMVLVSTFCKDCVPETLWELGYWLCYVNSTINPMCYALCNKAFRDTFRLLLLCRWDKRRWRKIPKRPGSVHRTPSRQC
In short: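 CHRM1-CHO calcium-flux assay, antagonist mode. Cells were seeded 18 h, dye-loaded 1 h at 37 C and given compound for 5 min at RT, then acetylcholine was added at 50nM. FDSS fluorescence was read 3 min; 15 concentrations, three runs.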

[13] = target: Muscarinic acetylcholine receptor M1 (Homo sapiens) (UniProt P11229); assay: Cholinergic receptor muscarinic 1 (CHRM1) small molecule agonists, cell-based qHTS assay (AID 1963589); note: nearly all actives have a fitted effect of over 35% in size
In short: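 CHO cells stably expressing human CHRM1, seeded 18 h at 37 C/5% CO2, dye-loaded 1 h at 37 C, then given compound in agonist mode; intracellular calcium fluorescence read kinetically at 1 s intervals. Fifteen concentrations, three independent runs.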

[14] = cAMP Responsive Elements (CRE) small molecule antagonists, cell-based qHTS assay (AID 1963591; active = well fitted inhibition curve with a large enough effect in the signal ratio in the repeat runs, not every such curve was filed as active; the % refers to the signal ratio)
In short: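 CRE-bla HEK293T cells were plated 18 h at 37 °C/5% CO2, pinned with compound in DMSO, then stimulated with NKH477 at 0.25 uM final for 3 h. LiveBLAzer B/G FRET substrate was added and plates incubated 2 h at room temperature.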

[15] = target: Beta-2 adrenergic receptor (Homo sapiens) (UniProt P07550); assay: Adrenergic beta2 receptor (ADRB2) small molecule antagonists, cell-based qHTS assay (AID 1963592); note: series mostly up to about 92 µM; nearly all actives have a fitted effect of over 50% in size
Sequence of Beta-2 adrenergic receptor (Homo sapiens) (P07550 whole entry, looked up): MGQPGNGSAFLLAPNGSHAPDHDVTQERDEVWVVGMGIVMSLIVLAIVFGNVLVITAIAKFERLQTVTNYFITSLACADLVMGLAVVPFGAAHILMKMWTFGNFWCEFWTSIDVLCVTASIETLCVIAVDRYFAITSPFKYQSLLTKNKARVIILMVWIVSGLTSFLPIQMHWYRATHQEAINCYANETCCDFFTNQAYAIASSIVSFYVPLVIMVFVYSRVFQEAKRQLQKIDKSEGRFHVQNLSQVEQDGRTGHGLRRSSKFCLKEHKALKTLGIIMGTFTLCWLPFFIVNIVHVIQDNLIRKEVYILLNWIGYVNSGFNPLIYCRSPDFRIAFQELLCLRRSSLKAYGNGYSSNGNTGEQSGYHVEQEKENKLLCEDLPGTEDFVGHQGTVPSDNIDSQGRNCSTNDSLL
In short: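 Cells (CHO, stable ADRB2 overexpression) incubated 18-20hr at 37C; compounds added from DMSO; agonist mix (1nM isoproterenol, 100uM IBMX, 25uM Ro-20-1724) added; 0.5hr RT; d2-cAMP and anti-cAMP-cryptate added; 1hr RT; 665/615 nm read.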

[16] = target: Beta-2 adrenergic receptor (Homo sapiens) (UniProt P07550); assay: Adrenergic beta2 receptor (ADRB2) small molecule agonists, cell-based qHTS assay (AID 1963593);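 note: CHO cells stably overexpressing human ADRB2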
In short: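 CHO cells stably over-expressing ADRB2 were plated overnight at 37C, then dosed with compounds plus a stimulation mix containing 100uM IBMX and 25uM Ro-20-1724 for 0.5hr at room temperature. cAMP was measured by HTRF competition, 1hr.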

[17] = target: D(2) dopamine receptor (Homo sapiens) (UniProt P14416); assay: Dopamine D2 receptor (DRD2) small molecule agonists, cell-based qHTS assay (AID 1963594); note: nearly all actives have a fitted effect of over 35% in size
Sequence of D(2) dopamine receptor (Homo sapiens) (P14416 whole entry, looked up): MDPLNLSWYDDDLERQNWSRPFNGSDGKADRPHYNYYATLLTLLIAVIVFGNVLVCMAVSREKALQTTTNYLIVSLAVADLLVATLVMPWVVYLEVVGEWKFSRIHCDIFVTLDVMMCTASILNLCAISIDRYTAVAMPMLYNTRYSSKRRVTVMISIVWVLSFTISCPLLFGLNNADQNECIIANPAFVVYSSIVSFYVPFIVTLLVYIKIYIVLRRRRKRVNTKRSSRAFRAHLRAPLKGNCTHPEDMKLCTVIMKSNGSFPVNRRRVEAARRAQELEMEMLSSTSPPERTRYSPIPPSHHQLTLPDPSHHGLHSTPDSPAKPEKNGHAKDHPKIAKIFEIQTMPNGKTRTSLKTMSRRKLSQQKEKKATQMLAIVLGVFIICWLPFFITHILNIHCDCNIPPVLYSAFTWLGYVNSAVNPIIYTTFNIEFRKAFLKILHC
In short: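 HEK293 cells stably expressing human DRD2, pre-treated with PDE inhibitor Ro20-1724 (0.1 mM final) and compound 10 min at room temperature, then stimulated with NKH477 (200nM […]) for 30 min. cAMP read by HTRF (665/620 nm).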

[18] = target: D(2) dopamine receptor (Homo sapiens) (UniProt P14416); assay: Dopamine D2 receptor (DRD2) small molecule antagonists, cell-based qHTS assay (AID 1963595; active = well fitted inhibition curve with a large enough effect in the signal ratio in the repeat runs, with a control signal flat; the % refers to the signal ratio)
In short: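 Human DRD2 antagonist qHTS measuring cAMP by HTRF. The cells are exposed to compound for 10 min, then to NKH477 (200 nM) and quinpirole (12 nM) for 30 min at RT, with Ro20-1724 (0.1 mM) present throughout.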

[19] = target: 5-hydroxytryptamine receptor 2A (Homo sapiens) (UniProt P28223); assay: 5-hydroxytryptamine receptor 2A (HTR2A) small molecule antagonists, cell-based qHTS assay (AID 1963586); note: nearly all actives have a fitted effect of over 45% in size
Sequence of 5-hydroxytryptamine receptor 2A (Homo sapiens) (P28223 whole entry, looked up): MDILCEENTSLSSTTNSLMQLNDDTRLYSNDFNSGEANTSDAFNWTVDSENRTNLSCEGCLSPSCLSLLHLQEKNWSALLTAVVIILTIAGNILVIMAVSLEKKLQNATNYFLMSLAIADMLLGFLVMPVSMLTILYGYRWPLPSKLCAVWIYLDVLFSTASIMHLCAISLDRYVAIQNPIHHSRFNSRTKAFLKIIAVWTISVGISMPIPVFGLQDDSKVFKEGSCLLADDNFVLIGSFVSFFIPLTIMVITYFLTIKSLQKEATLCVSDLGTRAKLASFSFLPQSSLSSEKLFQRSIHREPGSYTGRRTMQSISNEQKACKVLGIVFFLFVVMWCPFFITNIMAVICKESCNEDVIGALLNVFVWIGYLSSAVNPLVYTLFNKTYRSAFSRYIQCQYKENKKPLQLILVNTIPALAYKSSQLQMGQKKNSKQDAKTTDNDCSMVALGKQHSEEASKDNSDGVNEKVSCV
In short: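 Antagonist-mode intracellular calcium assay: DOI (4 nM) added after 5 min compound pre-incubation at room temperature to dye-loaded HTR2A-CHO cells. Fluorescence followed for 3 min, sampled every second.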

[20] = cAMP Responsive Elements (CRE) small molecule agonists, cell-based qHTS assay (AID 1963590)
In short: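 CRE-bla HEK 293T cells in DMEM with 10% dialyzed FBS, NEAA, pyruvate and 25 mM HEPES were plated 18 h at 37 C/5% CO2, then exposed to compounds in DMSO for 3 h before LiveBLAzer B/G FRET substrate addition.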

SMILES | Potency [1] | Potency [2] | Potency [3] | Potency [4] | Potency [5] | Potency [6] | Potency [7] | Potency [8] | Potency [9] | Potency [10] | Potency [11] | Potency [12] | Potency [13] | Potency [14] | Potency [15] | Potency [16] | Potency [17] | Potency [18] | Potency [19] | Potency [20]
CCCCCCOCCO | inactive | inactive | inactive | inactive | inactive | inactive | inactive | inactive | inactive | inactive | inactive | inactive | inactive | inactive | inactive | inactive | inactive | inactive |  | 
Cc1ccc(S(=O)(=O)Oc2ccc(N=Nc3ccc(-c4ccc(N=Nc5c(O)ccc6cc(S(=O)(=O)O)cc(S(=O)(=O)O)c56)c(C)c4)cc3C)cc2)cc1 | 24.4 µM (active) and 17.8 µM (active) | inactive | inactive | inactive | inactive | inactive | inactive | inactive | inactive | inactive | inactive |  | inactive | inactive | inactive |  | inactive | inactive | inactive | inactive
CC(O)COc1ccccc1 (stereo unspecified) | inactive | inactive | inactive | inactive | inactive | inactive | inactive | inactive | inactive | inactive | inactive | inactive | inactive | inactive | inactive | inactive | inactive | inactive | inactive | inactive
O=C(OCC1CCC2OC2C1)C1CCC2OC2C1 (stereo unspecified) | inactive | inactive | inactive | inactive | inactive | inactive | inactive | inactive | inactive | inactive | inactive | inactive | inactive | inactive | inactive |  | inactive | inactive |  | inactive
CN(C)CCOCCN(C)C | inactive | inactive | inactive | inactive | inactive | inactive | inactive | inactive | inactive | inactive | inactive | inactive | inactive | inactive | inactive | inactive | inactive | inactive | inactive | inactive
O=C1OC(c2ccc(O)cc2)(c2ccc(O)cc2)c2ccccc21 | 48.2 µM (active) and inactive | 24.2 µM (active) and inactive | inactive | inactive | inactive | inactive | inactive | inactive | inactive | inactive | inactive | inactive | inactive | inactive | inactive |  | inactive | inactive | inactive | inactive
Clc1ccc(Cl)c(Cl)c1Cl | inactive | inactive | inactive | inactive | inactive | inactive | inactive | inactive | inactive | inactive | inactive | inactive | inactive | inactive | inactive |  | inactive | inactive |  | inactive
CC(C)(N)CO | inactive | inactive | inactive | inactive | inactive | inactive | inactive | inactive | inactive | inactive | inactive | inactive | inactive | inactive | inactive |  |  |  |  | inactive
CCOc1ccc(NC(=O)CC(C)O)cc1 (stereo unspecified) | inactive | inactive | inactive | inactive | inactive | inactive | inactive | inactive | inactive | inactive | inactive | inactive | inactive | inactive | inactive | inactive | inactive | inactive |  | inactive
COc1ccc(CCC(C)=O)cc1 | inactive | inactive | inactive | inactive | inactive | inactive | inactive | inactive | inactive | inactive | inactive | inactive | inactive | inactive | inactive | inactive | inactive | inactive | inactive | inactive
CC(=O)Oc1ccc(C)cc1 | inactive | inactive | inactive | inactive | inactive | inactive | inactive | inactive | inactive | inactive | inactive | inactive | inactive | inactive | inactive |  | inactive | inactive | inactive | inactive
O=C(O)c1[nH]n(-c2ccc(S(=O)(=O)O)cc2)c(=O)c1N=Nc1ccc(S(=O)(=O)O)cc1 | 24.4 µM (active) and 45.4 µM (active) | inactive | inactive | inactive | inactive | inactive | inactive | inactive | inactive | inactive | inactive | inactive | inactive | inactive | inactive | inactive |  |  | inactive | inactive
CC(=O)CC(C)(C)O | inactive | inactive | inactive | inactive | inactive | inactive | inactive | inactive | inactive | inactive | inactive |  | inactive | inactive | inactive |  | inactive | inactive | inactive | inactive
